Reference: PubChem BioAssay (Tox21)
Several values for one entry are separate records, joined by “and”; a condition that tells them apart may be missing. Equal entries are not always repeated. Inconclusive results are not listed. A call without a number means that no potency is given here. More than one record can exist for a structure, and the calls need not agree. Activity calls are given as the source filed them. Calls follow the shape of the dose curve; as a rule, active = well fitted curve in the direction sought with a large enough effect in the repeat runs; inconclusive = weak or mixed curves; inactive = no such curve, though single readings can be large; an effect the other way counts as inactive or inconclusive.

Assays:
[1] = qHTS RealTime-Glo MT Cell Viability Assay in HepG2 cells - 40 hour (AID 1224870); also: nearly all actives have a fitted effect of over 50% in size
In short: (§1)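 Real-time viability: cells seeded at 600 per well together with NanoLuc and cell-permeant prosubstrate, compounds added after 5 h incubation. Luminescence tracked at 0, 8, 16, 24, 32 and 40 h of exposure.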

[2] = A CellTox Green Cytotoxicity Assay to monitor cytotoxicity in HEK293 cells - 40 hour (AID 1224871); also: nearly all actives have a fitted effect of over 45% in size; also: potency is read from the fitted curve at half-maximal effect
In short: (§2)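 Each value comes from one timepoint of a single continuous run in which HEK293 cells with CellTox Green were exposed to compound for up to 40 h at 37 C, dye fluorescence rising with cell death.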

[3] = qHTS RealTime-Glo MT Cell Viability Assay in HEK293 cells - 16 hour (AID 1224872); also: nearly all actives have a fitted effect of over 50% in size; also: potency is read from the fitted curve at half-maximal effect
In short: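 Viability tracked continuously by luminescence as live cells reduce a prosubstrate for NanoLuc; HEK293 cells preincubated 5 h, compound-treated at 37 C, and read at 0, 8, 16, 24, 32 and 40 h.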

[4] = qHTS RealTime-Glo MT Cell Viability Assay in HepG2 cells - 8 hour (AID 1224873); also: nearly all actives have a fitted effect of over 55% in size
In short: as §1

[5] = A CellTox Green Cytotoxicity Assay to monitor cytotoxicity in HEK293 cells - 24 hour (AID 1224875); also: series mostly up to about 77 µM; nearly all actives have a fitted effect of over 45% in size
In short: as §2

[6] = A CellTox Green Cytotoxicity Assay to monitor cytotoxicity in HepG2 cells - 16 hour (AID 1224876); also: nearly all actives have a fitted effect of over 45% in size
In short: (§3)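 Continuous culture of HepG2 cells with a membrane-impermeant DNA dye; rising fluorescence marks dead cells. Compound exposure lasted up to 40 h at 37 C, with reads every 8 h from 0 h.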

[7] = qHTS RealTime-Glo MT Cell Viability Assay in HepG2 cells - 32 hour (AID 1224877); also: nearly all actives have a fitted effect of over 55% in size
In short: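 Viability was tracked continuously by NanoLuc luminescence from prosubstrate reduced by living HepG2 cells, at successive time points over 40 h of compound exposure. Cells with reagent were preincubated 5 h at 37 °C before compound addition.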

[8] = A CellTox Green Cytotoxicity Assay to monitor cytotoxicity in HepG2 cells - 24 hour (AID 1224878); also: nearly all actives have a fitted effect of over 45% in size; also: potency is read from the fitted curve at half-maximal effect
In short: as §3

[9] = A CellTox Green Cytotoxicity Assay to monitor cytotoxicity in HepG2 cells - 40 hour (AID 1224879); also: nearly all actives have a fitted effect of over 40% in size; also: potency is read from the fitted curve at half-maximal effect
In short: as §3

[10] = qHTS RealTime-Glo MT Cell Viability Assay in HEK293 cells - 40 hour (AID 1224874); conditions: RealTime-Glo luminescence; max response: stronger effect = lower value; also: nearly all actives have a fitted effect of over 50% in size; also: potency is read from the fitted curve at half-maximal effect
In short: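 qHTS format; HEK293 cells with NanoLuc/prosubstrate reagent, 37 C/5% CO2 for 5 h pre-dosing; compounds 23 nL in DMSO; luminescence at each time point reflects viable cells.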

NC(CO)(CO)CO
Potency [1]: inactive | Potency [2]: inactive | Potency [3]: inactive | Potency [4]: inactive | Potency [5]: inactive | Potency [6]: inactive | Potency [7]: inactive | Potency [8]: inactive | Potency [9]: inactive

CCCCC(CC)C(=O)O (centres undefined)
Potency [1]: inactive | Potency [2]: inactive | Potency [3]: inactive | Potency [4]: inactive | Potency [5]: inactive | Potency [6]: inactive | Potency [7]: inactive | Potency [8]: inactive | Potency [9]: inactive

O=C(O)c1ccccc1
Potency [1]: inactive | Potency [2]: inactive | Potency [3]: inactive | Potency [4]: inactive | Potency [5]: inactive | Potency [6]: inactive | Potency [7]: inactive | Potency [8]: inactive | Potency [9]: inactive

CCN(Cc1c(F)cccc1Cl)c1c([N+](=O)[O-])cc(C(F)(F)F)cc1[N+](=O)[O-]
Potency [1]: inactive | Potency [2]: inactive | Potency [3]: 27.5 µM (active) | Potency [10]: 54.9 µM (active) | Potency [5]: inactive | Potency [6]: inactive | Potency [7]: inactive | Potency [8]: inactive | Potency [9]: inactive

CCCCC1(COC(=O)CCC(=O)O)C(=O)N(c2ccccc2)N(c2ccccc2)C1=O
Potency [1]: inactive | Potency [2]: inactive | Potency [3]: inactive | Potency [4]: inactive | max response [10]: 0.752% (inactive) and 12.4% (inactive) and 1.85% (inactive) | Potency [5]: inactive | Potency [6]: inactive | Potency [7]: inactive | Potency [8]: inactive | Potency [9]: inactive

CC(=O)CC(c1ccccc1)c1c(O)c2ccccc2oc1=O (centres undefined)
Potency [2]: inactive | Potency [3]: inactive | Potency [4]: inactive | max response [10]: 5.95% (inactive) [middle of 4 runs] | Potency [5]: inactive | Potency [6]: inactive | Potency [7]: inactive | Potency [8]: inactive | Potency [9]: inactive

O=CC(=O)c1ccccc1
Potency [1]: inactive | Potency [3]: inactive | Potency [4]: inactive | max response [10]: 13% (inactive) | Potency [5]: inactive | Potency [6]: inactive | Potency [7]: inactive | Potency [8]: inactive | Potency [9]: inactive

CNNCc1ccc(C(=O)NC(C)C)cc1
Potency [1]: inactive | Potency [2]: inactive | Potency [3]: inactive | Potency [4]: inactive | max response [10]: 2.93% (inactive) and 2.31% (inactive) and 7.98% (inactive) | Potency [5]: inactive | Potency [6]: inactive | Potency [7]: inactive | Potency [8]: inactive | Potency [9]: 24.5 µM (active) and 15.5 µM (active) and 23.9 µM (active)

CC(C)c1c(C(=O)Nc2ccccc2)c(-c2ccccc2)c(-c2ccc(F)cc2)n1CC[C@@H](O)C[C@@H](O)CC(=O)O
Potency [2]: inactive | Potency [3]: inactive | Potency [4]: inactive | max response [10]: -21% (inactive) | Potency [5]: inactive | Potency [6]: inactive | Potency [7]: inactive | Potency [8]: 2.98 µM (active) and 45.8 µM (active) and 4.77 µM (active) | Potency [9]: 4.21 µM (active) and 5.13 µM (active) and 7.56 µM (active)

NC(=O)c1cccnc1
Potency [2]: inactive | Potency [3]: inactive | Potency [4]: inactive | max response [10]: 9.96% (inactive) and -1.91% (inactive) and 6.24% (inactive) | Potency [5]: inactive | Potency [6]: inactive | Potency [7]: inactive | Potency [8]: inactive | Potency [9]: inactive

O=c1[nH]cc(F)c(=O)[nH]1
Potency [2]: 50.8 µM (active) and inactive | Potency [3]: inactive | Potency [4]: inactive | max response [10]: -1.84% (inactive) and 1.38% (inactive) | Potency [5]: inactive | Potency [6]: inactive | Potency [7]: inactive | Potency [8]: inactive | Potency [9]: 45.3 µM (active) and inactive

CC12CCC(CC1)C(C)(C)O2
Potency [1]: inactive | Potency [2]: inactive | Potency [3]: inactive | Potency [4]: inactive | max response [10]: -1.4% (inactive) and 0.858% (inactive) and 5.76% (inactive) | Potency [5]: inactive | Potency [6]: inactive | Potency [7]: inactive | Potency [8]: inactive | Potency [9]: inactive

CN1CCC[C@H]1c1cccnc1
Potency [2]: inactive | Potency [3]: inactive | Potency [4]: inactive | max response [10]: -1.49% (inactive) and 19.5% (inactive) and 2.35% (inactive) | Potency [5]: inactive | Potency [6]: inactive | Potency [7]: inactive | Potency [8]: inactive | Potency [9]: inactive

CCCC[P+](CCCC)(CCCC)CCCC
Potency [2]: inactive | Potency [3]: 21.8 µM (active) | Potency [4]: inactive | Potency [10]: 21.8 µM (active) and 17.7 µM (active) and 4.36 µM (active) | Potency [5]: inactive | Potency [6]: inactive | Potency [7]: inactive | Potency [8]: inactive | Potency [9]: inactive
